{"source": "PubChem BioAssay (NCATS)", "note": "The source made the active and inactive calls. The call rests on the fitted dose curve."}
{"assay": "Cell Proliferation Assay Versus the ED40515 IL2 Dependent ATL cell lines (AID 1053195)", "settings": "ED40515 IL2-dependent ATL cells", "text": "Adult T-cell leukemia (ATL) develops in individuals infected with human T-cell lymphotropic virus-1 (HTLV-1). Clinically, ATL is subclassified into four subtypes: smoldering, chronic, lymphomatous, and acute. Two autocrine loops (IL-2/IL-2Ralpha and IL-15/IL-15Ralpha) and one paracrine stimulation loop that involves IL-9 expression by ATL cells and IL-9Ralpha expression on monocytes are required to maintain viability and proliferation in the smoldering and chronic forms of the disease. These assays examined the differential response profiles for the MIPE library of approved and investigational drugs versus an IL2 dependent and independent matched ATL cell line, with the current submission examining the differential response profiles for drugs on an IL2 dependent matched ATL cell line.\nPlate log growing ED40515 +IL2 cells: 1000cells/ well in 5uL phenol red free RPMI +5% FBS +1x p/s, Glutamine using 1536 well white griener tissue culture plates and multidrop cassette acoustic dispensing Columns 1 and 3 DMSO Columns 2 and 4, 9.2 uM Bortezomib Incubate 48 hours for celltiter glo 37C with 5%CO2 and 95% humidity with low evaporation lids Dispense 3 uL per well of cell titer glo with multidrop Incubate for 15 minutes at RT Read on VL/2 using Luminesence Wheel (Filter A)"}
{"molecule": "NC(=O)c1ccc(-c2nc(-c3ccc4c(c3)OCO4)c(-c3ccccn3)[nH]2)cc1", "Potency": "37.2 µM (active)"}
{"molecule": "CC(=O)NC(C)c1ccc(Oc2ccc(OC(C)C)cc2)cc1", "note": "(stereo not given)", "Potency": "13.2 µM (active)"}
{"molecule": "O=C(O)CCc1ccc(NCc2cccc(Oc3ccccc3)c2)cc1", "Potency": "0.0833 µM (active)"}
{"molecule": "COc1cc(Nc2ncc3c(n2)-c2ccc(Cl)cc2C(c2c(F)cccc2OC)=NC3)ccc1C(=O)O", "Potency": "0.0066 µM (active)"}
{"molecule": "COc1ccc(-c2ccc3c(N4CCOCC4)nc(N4C[C@@H](C)O[C@@H](C)C4)nc3n2)cc1CO", "Potency": "1.48 µM (active)"}
{"molecule": "Nc1cccc(S(=O)(=O)N2CCCN(S(=O)(=O)c3ccc4c(c3)OCCO4)CC2)c1", "Potency": "16.6 µM (active)"}
{"molecule": "CNCc1ccc(-c2[nH]c3cc(F)cc4c3c2CCNC4=O)cc1", "Potency": "20.9 µM (active)"}
{"molecule": "Cc1cc(SCc2sc(-c3ccc(C(F)(F)F)cc3)nc2C)ccc1OCC(=O)O", "Potency": "26.4 µM (active)"}
{"molecule": "CN[C@@H](C)C(=O)N[C@H]1CCCC[C@H]2CC[C@@H](C(=O)N[C@@H](c3ccccc3)c3cn(CCCCc4ccc(CCCCn5cc([C@@H](NC(=O)[C@@H]6CC[C@@H]7CCCC[C@H](NC(=O)[C@H](C)NC)C(=O)N76)c6ccccc6)nn5)cc4)nn3)N2C1=O", "Potency": "23.5 µM (active)"}
{"molecule": "CS(=O)(=O)c1ccc(C(=O)Nc2ccc(Cl)c(-c3ccccn3)c2)c(Cl)c1", "Potency": "13.2 µM (active)"}
{"molecule": "Cc1cc([C@@H](C)Nc2ccccc2C(=O)O)c2nc(N3CCOCC3)cc(=O)n2c1", "Potency": "1.05 µM (active)"}
{"molecule": "COc1ccc2nc(S(=O)Cc3ncc(C)c(OC)c3C)[nH]c2c1", "note": "(stereo not given)", "Potency": "23.5 µM (active)"}
{"molecule": "CCC(=O)N[C@H]1CC[C@H](C(=O)N(C)c2ccc(-c3nc4ccccc4o3)cc2)C1", "Potency": "3.32 µM (active)"}
{"molecule": "COCC(=O)NCC=Cc1ccc2ncnc(Nc3ccc(Oc4ccc(C)nc4)c(C)c3)c2c1", "Potency": "4.69 µM (active)"}
{"molecule": "C#Cc1cccc(Nc2ncnc3cc(OCCOC)c(OCCOC)cc23)c1", "Potency": "9.35 µM (active)"}
{"molecule": "C[C@]1(c2nc3c(C(N)=O)cccc3[nH]2)CCCN1", "Potency": "16.6 µM (active)"}
{"molecule": "CC1(C)CNc2cc(NC(=O)c3cccnc3NCc3ccncc3)ccc21", "Potency": "23.5 µM (active)"}
{"molecule": "CCc1cncnc1N1CCN(Cc2nc3ccc(C(F)(F)F)cc3[nH]2)CC1", "Potency": "1.18 µM (active)"}
{"molecule": "CC[C@H](Nc1ncnc2nc[nH]c12)c1nc2cccc(F)c2c(=O)n1-c1ccccc1", "Potency": "5.9 µM (active)"}
{"molecule": "CCn1c(-c2nonc2N)nc2cnc(Oc3cccc(NC(=O)c4ccc(OCCN5CCOCC5)cc4)c3)cc21", "Potency": "0.59 µM (active)"}
{"molecule": "CNC(=O)c1ccc(N2C(=S)N(c3ccc(C#N)c(C(F)(F)F)c3)C(=O)C2(C)C)cc1F", "Potency": "16.6 µM (active)"}
{"molecule": "O=C(O)[C@@H](c1ccc(OCc2ccc3ccccc3n2)cc1)C1CCCC1", "Potency": "26.4 µM (active)"}
{"molecule": "Cn1cnc2c(F)c(Nc3ccc(Br)cc3Cl)c(C(=O)NOCCO)cc21", "Potency": "16.6 µM (active)"}
{"molecule": "CNC(=O)c1ccc(C)c(-n2c(C)cc(OCc3ccc(F)cc3F)c(Br)c2=O)c1", "Potency": "5.9 µM (active)"}
{"molecule": "COc1cccc2cc(-c3nc(C4CCC(C(=O)O)CC4)n4ncnc(N)c34)[nH]c12", "note": "(stereo not given)", "Potency": "4.18 µM (active)"}
{"molecule": "Nc1nc2[nH]cc(CCc3ccc(C(=O)N[C@@H](CCC(=O)O)C(=O)O)cc3)c2c(=O)[nH]1", "Potency": "0.0296 µM (active)"}
{"molecule": "Nc1nc2ccc(OC(F)(F)F)cc2s1", "Potency": "23.5 µM (active)"}
{"molecule": "CC(C)(N)C(=O)N[C@H](COCc1ccccc1)C(=O)N1CCC2(CC1)CN(S(C)(=O)=O)c1ccccc12", "Potency": "11.8 µM (active)"}
{"molecule": "COc1ccc(CC2=NN3C([C@@H](CCc4ccccc4)[C@@H](C)O)=NC(C)C3C(=O)N2)cc1OC", "note": "(stereo not given in full)", "Potency": "10.5 µM (active)"}
{"molecule": "Cc1cc(Nc2nc(N[C@@H](C)c3ncc(F)cn3)ncc2Cl)n[nH]1", "Potency": "0.662 µM (active)"}
{"molecule": "CCOc1ccc(Cc2cc([C@@H]3O[C@H](CO)[C@@H](O)[C@H](O)[C@@H]3O)ccc2Cl)cc1", "Potency": "4.69 µM (active)"}
{"molecule": "Clc1ccc(Nc2nnc(Cc3ccncc3)c3ccccc23)cc1", "Potency": "37.2 µM (active)"}
{"molecule": "O=C1CCCC2=C1C(c1[nH]ncc1Cl)N=C(Nc1nc3ccccc3o1)N2", "note": "(stereo not given)", "Potency": "29.6 µM (active)"}
{"molecule": "CN(C(=O)c1ccc(F)cc1C(F)(F)F)C1CCN(c2nnc(-c3ccnn3C)c3ccccc23)CC1", "Potency": "2.96 µM (active)"}
{"molecule": "OCCn1cc(-c2cnc3nnn(Cc4ccc5ncccc5c4)c3n2)cn1", "Potency": "18.7 µM (active)"}
{"molecule": "CC1(C)SCCN(S(=O)(=O)c2ccc(OCC#CCO)cc2)[C@@H]1C(=O)NO", "Potency": "23.5 µM (active)"}
{"molecule": "COc1ccccc1[C@H](c1cccc2ccccc12)[C@@](C)(C#N)C(=O)N1CCC(c2cccc(C(F)(F)F)c2)CC1", "Potency": "2.64 µM (active)"}
{"molecule": "O=c1[nH]c(-c2ccc(C(F)(F)F)cc2)nc2c1CSCC2", "Potency": "26.4 µM (active)"}
{"molecule": "CC(C)OC(=O)C1=CN(C(=O)c2ccc(F)c(F)c2)CC(C)(C)c2c1[nH]c1ccccc21", "Potency": "4.18 µM (active)"}
{"molecule": "CC(C)c1onc(-c2c(Cl)cccc2Cl)c1COc1ccc(/C=C/c2cccc(C(=O)O)c2)c(Cl)c1", "Potency": "20.9 µM (active)"}
